Experimental data reported in PubChem BioAssay AID720489 (Milwaukee Institute for Drug Discovery, 2013).
Some of the results follow. A number with no mark means an inactive call.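 The calls were made as follows: active = fluorescence interference ratio at or below 0.8 quencher or at or above a set limitenhancer; inactive = the rest.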

Test: compounds quenching or enhancing NS3h-DNA Cy5 signal – biochemical, ChemBridge library, Cy5-DNA-NS3h complex, artefact control for HCV NS3 helicase inhibitor project, confirmation (AID 720489)
Conditions: Cy5-dT15 DNA/NS3h fluorescence interference counterscreen; at 100 µM

Molecule `CCOc1cc(C=C2C(=O)NC(=O)NC2=O)cc(Br)c1OCCOc1ccccc1C` has a fluorescence interference ratio of 0.809.
